# Test results taken from PubChem BioAssay (NCATS).
# A number with no mark means an inactive call. Calls of active or inactive are those of the source. The call rests on the fitted dose curve; in most records, active means well fitted curve in the direction sought with a large enough effect; inactive means no such curve, though single readings can be large or run the other way.
# Biological target: Alpha-galactosidase (Coffea arabica) (UniProt Q42656)
# Assay: Counterscreen for Glucocerebrosidase Inhibitors: qHTS Assay for Coffee Bean alpha-Galactosidase at pH 5.9 (AID 998);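 further: plate controls were uninhibited enzyme for no effect and no-enzyme basal signal for full effect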
# Settings: coffee bean alpha-galactosidase enzyme assay; series mostly up to 76.9 µM; activity, negative = inhibition: at the top concentration
# From the text: NIH Chemical Genomics Center [NCGC]
# NIH Molecular Libraries Screening Centers Network [MLSCN]
# PI Name: Zheng, Wei [NIH]
# Alpha-galactosidase is a homodimeric glycoprotein that hydrolyzes the terminal alpha-galactosyl moieties from glycolipids and glycoproteins. Deficiency of this enzyme results in Fabry Disease with progressive accumulation of globotriaosylceramide and other glycosphingolipids in vascular endothelial cells that causes renal failure, myocardial infarction and stroke, and premature death in patients. It has reported that the improper folding and trafficking of alpha-galactosidase resulted from the genetic mutations may account for a significant numbers of Fabry patients. […] We optimized this coffee bean alpha-galactosidase assay in 1536-well plate format as a counter-screen assay for identifying the selective small molecule inhibitors of other lysosomal enzymes.
# NCGC Assay Protocol Summary:
# This is a fluorogenic enzyme assay with 4-Methylumbelliferyl alpha-D-galactopyranoside as the substrate and green coffee bean […] (from Sigma-Aldrich) as the enzyme preparation. Upon the hydrolysis of this fluorogenic substrate, the resulting product, […]. 4-Methyllumbelliferone, can be excited at 365 nm and emits at 440 nm which can be detected by a standard fluorescence plate reader. Data were normalized to the controls for basal activity (without enzyme) and 100% activity (with enzyme). In the AC50 values were determined from concentration-response data modeled with the standard Hill equation.
# Assay buffer: 50 mM citric acid, 0.005% Tween-20, pH 5.9. (pH 5.9 is an optimal condition for this enzyme assay.)
# 1536-well assay protocol for the coffee bean alpha-galactosidase:
# (1) Add 2 ul/well of enzyme (2 nM final)
# (2) Add 23 nL compounds in DMSO solution. The final titration was 0.7 nM to 77 uM.
# (3) Add 1 ul of substrate (80 uM final)
# (4) Incubate at room temperature for 20 min.
# (5) Add 2 ul stop solution (1M NaOH and 1M Glycine mixture, pH 10)
# (6) Detect the assay plate in a ViewLux plate reader (PerkinElmer) with Ex=365 nm and Em=440nm.
# Keywords: Alpha-galactosidase, Fabry Disease, pharmacological chaperone, chaperone therapy, high throughput screening, alpha-galactosidase inhibitor, MLSMR, MLSCN, NIH Roadmap, qHTS and NCGC
# Sequence of Alpha-galactosidase (Coffea arabica) (Q42656 whole entry, looked up): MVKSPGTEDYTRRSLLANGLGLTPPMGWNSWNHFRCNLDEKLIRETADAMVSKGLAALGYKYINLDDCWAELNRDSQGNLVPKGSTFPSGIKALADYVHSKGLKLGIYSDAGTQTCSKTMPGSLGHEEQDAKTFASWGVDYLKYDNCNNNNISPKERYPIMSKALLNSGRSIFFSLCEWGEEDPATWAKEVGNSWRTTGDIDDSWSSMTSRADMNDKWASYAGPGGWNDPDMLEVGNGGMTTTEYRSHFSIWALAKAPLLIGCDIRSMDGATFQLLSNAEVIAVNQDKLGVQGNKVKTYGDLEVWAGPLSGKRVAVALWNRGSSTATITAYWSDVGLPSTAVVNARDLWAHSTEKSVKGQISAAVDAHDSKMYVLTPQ
SMILES,"activity, negative = inhibition [%]",outcome
c1ccc2nc(N3CCNCC3)ccc2c1,0.926,–
Clc1ccc(Cn2c(CN3CCCC3)nc3ccccc32)cc1,-4.48,–
CCN(CC)CCOCCOC(=O)C1(c2ccccc2)CCCC1,-3.12,–
CCOC(=O)Nc1ccc(NCc2ccc(F)cc2)nc1N,2.03,–
COc1ccc(C(=O)N2CCCC2=O)cc1,0.267,–
NC(=O)CN1CCCC1=O,0.136,–
CCc1cccc2c3c([nH]c12)C(CC)(CC(=O)O)OCC3 (stereo not given),-1.17,–
COc1ccc2c(c1)c(CC(=O)O)c(C)n2C(=O)c1ccc(Cl)cc1,-0.298,–
O=C(O)CCc1nc(-c2ccccc2)c(-c2ccccc2)o1,2.01,–
CCCCNc1cc(C(=O)O)cc(S(N)(=O)=O)c1Oc1ccccc1,-1.16,–
CCCCCCCCC(=O)NCc1ccc(O)c(OC)c1,-4.94,–
CCCOc1ccccc1-c1nc2n[nH]nc2c(=O)[nH]1,0.735,–
NC(N)=NC(=O)c1nc(Cl)c(N)nc1N,-3.09,–
OC(CN1CCC(Cc2ccc(F)cc2)CC1)c1ccc(Cl)cc1 (stereo not given),-3.85,–
O=C(O)c1cccnc1Nc1cccc(C(F)(F)F)c1,-0.304,–
Oc1cc(O)c2c(c1)O[C@H](c1ccc(O)c(O)c1)[C@H](O)C2,0.413,–
CN1[C@@H]2CC[C@H]1CC(OC(=O)c1c[nH]c3ccccc13)C2 (stereo not given in full),2.21,–
CC1=C(C)C(=O)C(CCCCC#CCCCC#CCO)=C(C)C1=O,-2.79,–
C[n+]1cc2c3c(ccc2c2ccc4cc5c(cc4c21)OCO5)OCO3,-1.87,–
CC(C)NCC(O)COc1ccc(COCCOC(C)C)cc1 (stereo not given),-2.48,–

SMILES,"activity, negative = inhibition [%]",outcome
COc1ccc(CN(CCN(C)C)c2ccccn2)cc1,-0.235,–
Cc1ccc(C(=O)Nc2ccc(S(=O)(=O)O)c3cc(S(=O)(=O)O)cc(S(=O)(=O)O)c23)cc1NC(=O)c1cccc(NC(=O)Nc2cccc(C(=O)Nc3cc(C(=O)Nc4ccc(S(=O)(=O)O)c5cc(S(=O)(=O)O)cc(S(=O)(=O)O)c45)ccc3C)c2)c1,1.76,–
CCNC(=O)N1CCN(CCCC(c2ccc(F)cc2)c2ccc(F)cc2)CC1,-4.02,–
COc1ccccc1N1CCN(CCCNc2cc(=O)n(C)c(=O)n2C)CC1,1.57,–
NCCc1cnc[nH]1,1.69,–
C[N+](C)(C)CCOC(=O)CCC(=O)OCC[N+](C)(C)C,0.676,–
CN(C)CCN(Cc1cccs1)c1ccccn1,-1.7,–
Nc1c2c(nc3ccccc13)CCCC2,-1.84,–
CC1=C(CC(=O)O)c2cc(F)ccc2/C1=C\c1ccc(S(C)(=O)=O)cc1,-5.57,–
CCc1cccc(N(C)C(N)=Nc2cccc3ccccc23)c1,-7.83,–
C[C@]12CC[C@@H]3c4ccc(O)cc4CC[C@H]3[C@@H]1CCC2=O,6.2,–
CCCn1cnc2c1c(=O)n(CCCCC(C)=O)c(=O)n2C,-4.55,–
COC(=O)C1=C(C)NC(C)=C(C(=O)OC)C1c1ccccc1[N+](=O)[O-],-0.797,–
CC(C)(C)c1ccc(C(O)CCCN2CCC(C(O)(c3ccccc3)c3ccccc3)CC2)cc1 (stereo not given),-7.68,–
NC(=O)CC[C@@H](N)C(=O)O,2.54,–
O=c1[nH]c2ccccc2n1CCCN1CCN(C(c2ccccc2)c2ccccc2)CC1,-4.19,–
Cc1cc(C(C)(C)C)cc(C)c1CC1=NCCN1,0.499,–
CNC[C@H](O)c1ccc(O)c(O)c1,–,inactive
CCC(=O)c1ccc2c(c1)N(CCCN(C)C)c1ccccc1S2,0.507,–
COC(=O)C1=CCCN(C)C1,3.42,–
